This passage reports Potency results from PubChem BioAssay (Tox21).

Each structure is given as a SMILES string. Inconclusive results are not listed. Where a call stands in place of a potency, no number is given. Calls of active or inactive are those of the source. The call rests on the fitted dose curve; in most records, active means well fitted inhibition curve with a large enough effect in the repeat runs; inconclusive means weak or mixed curves; inactive means no such curve, though single readings can be large or run the other way.
Potency means the concentration at half of the fitted maximal effect.

Sequence of Cytochrome P450 3A4 (Homo sapiens) (P08684 whole entry, looked up): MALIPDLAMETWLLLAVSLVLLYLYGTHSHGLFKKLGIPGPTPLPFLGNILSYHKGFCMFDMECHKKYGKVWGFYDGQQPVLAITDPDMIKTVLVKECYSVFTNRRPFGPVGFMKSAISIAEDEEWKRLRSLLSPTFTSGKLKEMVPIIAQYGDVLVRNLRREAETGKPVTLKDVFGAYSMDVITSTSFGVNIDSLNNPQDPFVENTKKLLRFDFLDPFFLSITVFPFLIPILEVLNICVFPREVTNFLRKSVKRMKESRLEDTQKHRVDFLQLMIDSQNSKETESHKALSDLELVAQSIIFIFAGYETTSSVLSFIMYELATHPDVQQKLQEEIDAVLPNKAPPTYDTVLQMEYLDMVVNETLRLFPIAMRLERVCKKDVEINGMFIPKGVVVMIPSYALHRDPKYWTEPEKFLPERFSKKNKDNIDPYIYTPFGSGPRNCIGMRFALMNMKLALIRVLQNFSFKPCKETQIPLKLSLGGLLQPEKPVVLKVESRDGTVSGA

The test deals with Cytochrome P450 3A4 (Homo sapiens) (UniProt P08684). Description: Cytochrome P450 Family 3 Subfamily A Member 4 (CYP3A4) small molecule antagonists: luciferase reporter qHTS assay (AID 1671201). Further: nearly all actives have a fitted effect of over 50% in size. The note with it: P450-Glo CYP3A4 enzyme, luciferin luminescence, 1 h; series mostly up to 115 µM. An excerpt:
National Center for Advancing Translational Sciences [NCATS]
U.S. Environmental Protection Agency [EPA]
National Institutes of Environmental Health Sciences [NIEHS]
National Toxicology Program [NTP]
U.S. Food and Drug Administration [FDA]
Cytochrome P450 (CYP) enzymes are membrane-bound hemeproteins that play a key role in metabolism of drugs and xenobiotics. Evaluation of the effect of chemicals on CYP isozymes is useful to minimize the adverse drug reactions and toxicities in drug development process. Tox21 chemicals were tested for their effect on CYP enzyme activities by using P450-Glo (TM) screening systems (Promega Corporation, Madison, WI). These systems provide a luminescent method containing proluciferin substrates and are converted to luciferin products by CYP isozymes. The luciferin products formed are detected with a luciferin detection reagent, and the amount of light produced is proportional to CYP activity. P450-Glo (TM) CYP3A4 screening system (Catalog. No. V9910) was used to detect the compounds that interfere in CYP3A4 activity. The positive control compound used for CYP3A4 assay is ketoconazole (Sigma-Aldrich, St. Louis, MO).
Tox21 Assay Protocol Summary:
Two ul of enzyme-substrate mix was dispensed into medium binding white/solid 1536-well plates (Greiner Bio-One North America Inc., Monroe, NC) using a BioRaptr Flying Reagent Dispenser (FRD, Beckman Coulter, Brea, CA). Compounds dissolved in DMSO and positive control (ketoconazole) were transferred to the assay plates at 23 nl using a Pintool station (Wako, San Diego, CA). The assay plates were incubated at room temperature for 10 min. Then 2 ul of NADPH regeneration solution was added to each well of the assay plates using an FRD and incubated at room temperature for 1 h. The reaction was stopped by adding 4 ul of detection reagent using an FRD and after 20 min incubation at room temperature the luminescence signal was measured using a ViewLux plate reader (Perkin Elmer, Shelton, CT). Data were expressed as relative luminescence units.
Take `CCCCCCCCCCC(=O)O`: the Potency result is “inactive”.

For the compound `O=C1c2ccccc2C(=O)C1c1ccc(Br)cc1`, the Potency result was “inactive”. The entry for `C[C@@H](O)[C@H]1C(=O)N2C(C(=O)O)=C([C@H]3CCCO3)S[C@H]12` is “inactive”. Take `O=c1[nH]c2ccc(Cl)cc2o1`: the Potency result is “inactive”. The value for `CC(C)(c1ccccc1)c1ccccc1` was “inactive”. On to `COc1ccccc1NC(=O)c1cc2ccccc2cc1O`, for which the Potency was 28.3 µM (active). In the case of `CC(CO)CO`, the Potency result is “inactive”.

In the case of `NC(=O)c1ccncc1`, the Potency entry is “inactive”. The entry for `O=C1C(=O)c2ccccc2C(O)=C1C1CCC(c2ccc(Cl)cc2)CC1` (stereo not given) is “inactive”; for `C=C/C(C)=C/C/C=C(\C)CCC=C(C)C` it is 15.9 µM (active).

On to `O=C(Nc1cccc2c(=O)cc(-c3nn[nH]n3)oc12)c1ccc(OCCCCc2ccccc2)cc1`, for which the Potency entry is “inactive”.

Turning to `CC(C)=CCC/C(C)=C/CC/C(C)=C/CCC(=O)OC/C=C(\C)CCC=C(C)C`, the Potency entry was “inactive”. The figure for `c1cc(N(CC2CO2)CC2CO2)ccc1Cc1ccc(N(CC2CO2)CC2CO2)cc1` (stereo not given) is 12.6 µM (active); for `Cc1cccc(O)c1N` it is 36 µM (active); for `Nc1nnc(-c2ccc([N+](=O)[O-])o2)o1` it is “inactive”.

As for `CC(=O)N/N=C/c1ccc([N+](=O)[O-])o1`, the Potency entry was “inactive”. Regarding `CC1(C)[C@H](C(=O)O)N2C(=O)C[C@H]2S1(=O)=O`, the Potency result is “inactive”. The value for `CC1=C(CC=O)C(C)(C)CCC1` was 31.7 µM (active). `COC(=O)CS`: the Potency entry was “inactive”. Regarding `CC(=O)c1cc2ccccc2s1`, the Potency entry is “inactive”. The entry for `c1ccc(C[n+]2cccc3ccccc32)cc1` is “inactive”; for `CC1CC(C)C(=O)C1=O` (stereo not given) it is “inactive”; for `CCCCCCCCOc1ccc(C(=O)O)cc1` it is “inactive”.

For the compound `CCC(OCCCOC)OC(C)=O` (stereo not given), the Potency entry is “inactive”. Turning to `Cc1ccc(OC(=O)c2ccccc2O)cc1`, the Potency entry is “inactive”.

On to `CCOC(=O)/C=C/C(=O)OCC`, for which the Potency result was “inactive”. The value for `CN(C)CCC=C1c2ccccc2C=Cc2ccccc21` was “inactive”; that for `CCC(C)COC(=O)CC(C)C` (stereo not given) was “inactive”.

Turning to `CC(C)(O)c1ccc(CNC(=O)c2cccnc2Oc2ccc3nonc3c2)cc1`, the Potency was 25.2 µM (active). The value for `Cc1ccco1` was “inactive”; that for `C=C1CCC2CC1C2(C)C` (stereo not given) was “inactive”. As for `CCC(=O)C1CC(C(C)C)CC=C1C` (stereo not given), the Potency is 39.9 µM (active).

Turning to `CC(=O)[C@H]1[C@H](C#N)C[C@H]2[C@@H]3CC=C4C[C@@H](O)CC[C@]4(C)[C@H]3CC[C@@]21C`, the Potency result is “inactive”. On to `NC1[C@H]2CN(c3nc4c(cc3F)c(=O)c(C(=O)O)cn4-c3ccc(F)cc3F)C[C@@H]12` (stereo not given in full), for which the Potency result is “inactive”. The value for `COc1cc(C(=O)NCCCCCC(=O)O)cc(OC)c1OC` was “inactive”.

Turning to `c1csc(SSc2cccs2)c1`, the Potency result is “inactive”. The value for `Clc1cc(Cl)nc(Cl)n1` was “inactive”; that for `CCOC(C)=O` was “inactive”; that for `O=C1Cc2cc(Cl)ccc2N1` was “inactive”. The value for `C=C(C)C(=O)OCCOCCOC(=O)C(=C)C` was “inactive”.
